PubChem BioAssay (NCATS)
Results filed as inconclusive are left out. A call without a number means that no potency is given here. Active and inactive are the calls of the source. Unless noted, the call rests on the fitted dose curve; in most records, active means well fitted curve in the direction sought with a large enough effect; inconclusive means small, poorly fitted or top-dose-only effect, or another doubt; inactive means no such curve, though single readings can be large; an effect the other way counts as inactive or inconclusive.

Columns and labels:
[1] = qHTS for differential inhibitors of proliferation of Plasmodium falciparum line 7G8 (AID 1815);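 further: parasite growth measured after three days of incubation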; further: potency means the concentration at half of the fitted maximal effect
[2] = target: Ferritin light chain (Equus caballus) (UniProt P02791); assay: qHTS Validation Assay for Identification of Novel General Anesthetics (AID 2323)
Procedure, shortened: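 Apoferritin from horse spleen (10 uM) was mixed with 1-aminoanthracene at 50% saturation in PBS, then compounds were added. After 10 min at room temperature, fluorescence was read (ex 380 nm, em 535 nm) and normalized to free-probe and complex controls.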

[3] = target: M-phase phosphoprotein 8 (Homo sapiens) (UniProt Q99549); assay: qHTS Validation Assay for Inhibitors for MPP8 Chromodomain Interactions with Methylated Histone Tails (AID 488949);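 further: AlphaScreen signal from MPP8 chromodomain bound to biotinylated H3K9me3 peptide; top concentration of the series differs between compounds; nearly all actives have a fitted effect of over 55% in size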
Procedure, shortened: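 Disruption of the preformed MPP8–trimethyl-H3K9 peptide complex (both 50 nM, 30 min, RT) is measured after 30 min compound exposure, using AlphaScreen proximity beads; aurintricarboxylic acid titration serves as plate control.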

[4] = qHTS for differential inhibitors of proliferation of Plasmodium falciparum line W2 (AID 1883); conditions: Potency: Plasmodium falciparum W2 proliferation inhibition;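 further: parasites grown with compound for 72 h before lysis and staining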; further: potency means the concentration at half of the fitted maximal effect
[5] = qHTS Assay for Modulators of Human Peripheral Myelin Protein 22 (PMP22) Expression/Activity (AID 1967; active means well fitted curve in the direction sought with a large enough effect in the signal ratio; the % refers to the signal ratio)
Procedure, shortened: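 Quantitative HTS in a mouse Schwann cell line expressing dual click beetle luciferases: Pmp22 promoter (green) and control EF-alpha promoter (red). After 24h treatment, corrected green/red signal ratio gave %Activity relative to untreated cells.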

[6] = qHTS profiling for inhibitors of Plasmodium falciparum proliferation (AID 504749); further: potency means the concentration at half of the fitted maximal effect; nearly all actives have a fitted effect of over 60% in size; conditions: P. falciparum in erythrocytes, SYBR Green DNA, 72 h
Procedure, shortened: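 P. falciparum-infected erythrocytes (0.3% parasitemia, 2.5% hematocrit final) were exposed to compounds for 72 h at 37 C in 5% CO2, then lysed with SYBR Green buffer overnight at room temperature; parasite DNA fluorescence was normalized to artemisinin and DMSO controls.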

[7] = AP1 Signaling Pathway (AID 357; active means well fitted curve in either direction with a large enough effect, not every such curve was filed as active); conditions: ME-180 (cervical carcinoma) AP-1-bla reporter, EGF-induced, beta-lactamase ratio, 5 h; at 7.69 µM (top of the series) unless noted
Procedure, shortened: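 AP-1-bla ME-180 cells with beta-lactamase reporter under AP-1 response element, stimulated with EC50 EGF; compounds titrated, 5 hours at 37 degrees Celsius. CCF4 read at 460/530 nm ratio; positive and negative modulators judged by AC50.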

[8] = target: Cytochrome P450 1A2 (Homo sapiens) (UniProt P05177); assay: p450-cyp1a2 (AID 410; calls by dose curve; further: potency means the concentration at half of the fitted maximal effect)
Procedure, shortened: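 Human CYP1A2 (20nM) demethylated Luciferin-ME at its Km (100uM) in 100mM KPO4. After 10 min compound preincubation, NADPH regeneration ran the reaction 60 min at room temperature. Luciferin was read by luminescence, normalized to 57 uM furafylline.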

[9] = NFAT Signaling Pathway (AID 444; active means well fitted curve in either direction with a large enough effect, not every such curve was filed as active;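 further: carbachol stimulus at about its EC50 of 1 µM final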); conditions: Jurkat NFAT-bla M1, carbachol, beta-lactamase ratio, 5 h; at 7.69 µM (top of the series) unless noted
Procedure, shortened: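 Jurkat cells carrying an NFAT-driven β-lactamase reporter and co-transfected muscarinic M1 receptor were treated with compound plus carbachol (1 uM final, an EC50 level) for 5 h at 37 °C. CCF4 loading followed for 1 h at RT; 460/530 nm ratio gave %activity.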

[10] = target: Glucocorticoid receptor (Homo sapiens) (UniProt P04150); assay: GR-GFP Redistribution (AID 450;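 active means compounds whose dose series gives a full or clear partial fitted curve of increased nuclear translocation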; further: potency means the concentration at half of the fitted maximal effect); conditions: U2OS GR-GFP nuclear translocation, laser cytometry, 2 h
[11] = target: Glucocorticoid receptor (Homo sapiens) (UniProt P04150); assay: GR-EFC Redistribution (AID 451; calls by dose curve; further: potency means the concentration at half of the fitted maximal effect); conditions: CHO-K1 GR-EFC translocation, beta-gal luminescence, 2 h
Procedure, shortened: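 CHO-K1 cells stably expressing nuclear-localized β-gal enzyme acceptor and GR fused C-terminally to the enzyme donor fragment; ligand-driven nuclear translocation restores β-gal by complementation. Compounds titrated up to 46 uM final, 2 h at 37 °C; luminescence read.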

[12] = target: 3',5'-cyclic-AMP phosphodiesterase 4B (Homo sapiens) (UniProt Q07343); assay: qHTS Assay for Inhibitors of PDE-IV (AID 607; active means well fitted activation curve with a large enough effect in the main read-out, with a control signal flat, not every such curve was filed as active)
Procedure, shortened: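 Live HEK293 cells with a modified cyclic nucleotide-gated (CNG) channel report intracellular cAMP via membrane-potential dye fluorescence (ex 535/em 590 nm). Endogenous PDE-IV was targeted. Compounds were tested at up to 22.9 uM final; RO 20-1724 100 uM served as control.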

[13] = target: Guanine nucleotide-binding protein G(i) subunit alpha-1 (Homo sapiens) (UniProt P63096); assay: qHTS Assay for Inhibitors of RGS12 GoLoco Motif Activity (Green Fluorophore) (AID 879);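 further: negative values mean loss of peptide binding seen as reduced polarization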
Procedure, shortened: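 Fluorescence polarization assay: 50 nM Gαi1 with 10 nM FITC-labeled RGS12 GoLoco peptide in 10 mM Tris pH 7.5, 150 mM NaCl, 0.1 mM GDP, 0.05% NP40, 10 min at room temperature with compound.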

[14] = target: Pyruvate kinase PKM (Homo sapiens) (UniProt P14618); assay: qHTS Assay for Activators of Human Muscle Pyruvate Kinase (AID 954; active means well fitted curve in the direction sought with a large enough effect, not every such curve was filed as active)
Procedure, shortened: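 Enzyme was run at intermediate activity so both inhibitors and activators could be detected. ATP formed from ADP and PEP by 0.1 nM human PKM2 during a 1 h room-temperature incubation was quantified by coupled luciferase luminescence.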

[15] = target: alpha-glucosidase (Oryza sativa, rice) (UniProt Q653V4); assay: Counterscreen for Glucocerebrosidase Inhibitors: qHTS Assay for Rice alpha-Glucosidase at pH 5.0 (AID 997)
Procedure, shortened: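 Rice alpha-glucosidase (4 nM final) with 400 uM 4-methylumbelliferyl-alpha-D-glucopyranoside in citrate buffer pH 5.0, 20 min at room temperature, stopped at pH 10; fluorescence 365/440 nm, compounds 0.7 nM–77 uM, AC50 from Hill fits.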

[16] = target: RecQ-like DNA helicase BLM (Homo sapiens) (UniProt P54132); assay: qHTS Validation Assay for Inhibitors of Bloom's syndrome helicase (BLM) (AID 2364)
Procedure, shortened: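 BLM 50 nM in 25 mM Tris-HCl pH 8.0, 5 mM NaCl, 2 mM MgCl2, 1 mM DTT, 0.01% Tween-20, 2.5 ug/ml poly(dI-dC); 15 min cpd preinc, RT. Start: 200 nM forked DNA + 2 mM ATP (final). TAMRA read, 2 reads 2 h apart.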

[17] = target: Calcium and integrin-binding protein 1 (Homo sapiens) (UniProt Q99828); assay: Primary qHTS for Identification of Calcium Integrin Binding Protein 1 (CIB1) Competitor (AID 1508620); further: potency means the concentration at half of the fitted maximal effect;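 on activity change, negative = inhibition: GST tagged CIB1 binding a fluorescein labelled alphaIIb integrin peptide tracer; top concentration of the series differs between compounds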
Procedure, shortened: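 Fluorescence polarization competition: CIB1-GST (1 uM final) preincubated with compound 15 min at room temperature, then FITC-labeled alphaIIb peptide (100 nM final) added for another 15 min. Polarization read at Ex 480/Em 540.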

[18] = target: Ubiquitin carboxyl-terminal hydrolase 2 (Homo sapiens) (UniProt O75604); assay: qHTS for Inhibitors of Ubiquitin-specific Protease USP2a Using CHOP2 as the Reporter: K484 Substrate (AID 652173);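 further: cleavage of internally quenched K48 di-ubiquitin substrate measured as rising fluorescence over time; nearly all actives have a fitted effect of over 70% in size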; further: potency means the concentration at half of the fitted maximal effect
Procedure, shortened: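 USP2 (dispensed at 5 nM) was pinned with compounds, then DiUb K48 internally quenched fluorescent substrate (dispensed at 100 nM) was added. The buffer was 20 mM Tris pH 8, 2 mM beta-mercaptoethanol and 0.05% CHAPS. Cleavage was read kinetically as rising fluorescence, Ex 525/Em 598.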

[19] = qHTS Assay for Lipid Storage Modulators (AID 1519; calls by dose curve); conditions: Drosophila S3 cells, BODIPY lipid droplet/cell ratio, laser cytometry, cells loaded with oleic acid
Procedure, shortened: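 Cells seeded at 5,000 per well were treated with compounds over a concentration series and loaded with oleic acid (400 uM, as added). Lipid droplet fluorescence (488 nm excitation, 500-530 nm channel) was read by laser-scanning cytometry and normalized to 20 uM Triacsin C.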

Ubiquitin carboxyl-terminal hydrolase 2 (Homo sapiens), sequence (O75604 whole entry, looked up): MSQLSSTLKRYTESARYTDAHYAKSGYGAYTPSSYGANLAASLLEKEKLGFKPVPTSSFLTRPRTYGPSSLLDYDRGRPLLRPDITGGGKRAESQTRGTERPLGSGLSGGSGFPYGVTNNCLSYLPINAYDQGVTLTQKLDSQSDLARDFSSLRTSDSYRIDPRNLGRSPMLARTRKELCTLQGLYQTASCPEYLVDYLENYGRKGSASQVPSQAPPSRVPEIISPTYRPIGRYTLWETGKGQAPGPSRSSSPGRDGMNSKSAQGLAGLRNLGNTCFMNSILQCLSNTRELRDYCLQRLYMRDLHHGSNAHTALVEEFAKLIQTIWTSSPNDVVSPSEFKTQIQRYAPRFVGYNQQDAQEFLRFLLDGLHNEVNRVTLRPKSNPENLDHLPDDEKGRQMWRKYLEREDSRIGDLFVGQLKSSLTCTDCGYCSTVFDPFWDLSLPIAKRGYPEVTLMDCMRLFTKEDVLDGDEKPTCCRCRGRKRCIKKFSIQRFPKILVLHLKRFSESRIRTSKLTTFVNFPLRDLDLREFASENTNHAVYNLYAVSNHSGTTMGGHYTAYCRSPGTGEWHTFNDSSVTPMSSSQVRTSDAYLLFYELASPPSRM
Calcium and integrin-binding protein 1 (Homo sapiens), sequence (Q99828 whole entry, looked up): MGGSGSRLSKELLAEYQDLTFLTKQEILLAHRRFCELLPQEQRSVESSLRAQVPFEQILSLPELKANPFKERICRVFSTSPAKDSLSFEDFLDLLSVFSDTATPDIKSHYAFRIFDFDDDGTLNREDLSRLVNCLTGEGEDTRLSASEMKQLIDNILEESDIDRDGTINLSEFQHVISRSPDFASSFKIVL
M-phase phosphoprotein 8 (Homo sapiens), sequence (Q99549 whole entry, looked up): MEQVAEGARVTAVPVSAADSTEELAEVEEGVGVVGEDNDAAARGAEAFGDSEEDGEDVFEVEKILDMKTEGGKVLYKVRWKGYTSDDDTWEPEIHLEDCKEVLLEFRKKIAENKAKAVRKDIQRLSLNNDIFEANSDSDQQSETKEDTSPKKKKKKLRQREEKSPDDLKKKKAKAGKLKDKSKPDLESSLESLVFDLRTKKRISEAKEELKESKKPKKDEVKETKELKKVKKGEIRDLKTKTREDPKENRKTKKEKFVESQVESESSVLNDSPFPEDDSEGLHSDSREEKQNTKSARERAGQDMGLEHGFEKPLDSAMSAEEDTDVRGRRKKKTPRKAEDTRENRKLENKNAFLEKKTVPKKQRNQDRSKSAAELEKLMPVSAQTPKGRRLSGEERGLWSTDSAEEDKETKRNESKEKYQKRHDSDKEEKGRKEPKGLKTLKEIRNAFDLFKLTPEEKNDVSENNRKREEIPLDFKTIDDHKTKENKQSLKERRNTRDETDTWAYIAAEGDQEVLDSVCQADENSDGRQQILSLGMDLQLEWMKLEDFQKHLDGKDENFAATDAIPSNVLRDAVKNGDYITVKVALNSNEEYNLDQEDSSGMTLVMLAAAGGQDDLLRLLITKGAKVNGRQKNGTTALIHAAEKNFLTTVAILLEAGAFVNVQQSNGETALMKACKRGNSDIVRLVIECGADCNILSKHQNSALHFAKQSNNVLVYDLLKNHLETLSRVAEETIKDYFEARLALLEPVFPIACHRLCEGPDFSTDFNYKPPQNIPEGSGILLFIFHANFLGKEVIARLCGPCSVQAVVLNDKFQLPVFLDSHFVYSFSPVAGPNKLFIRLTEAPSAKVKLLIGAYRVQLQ
Ferritin light chain (Equus caballus), sequence (P02791 2-175 limits assumed): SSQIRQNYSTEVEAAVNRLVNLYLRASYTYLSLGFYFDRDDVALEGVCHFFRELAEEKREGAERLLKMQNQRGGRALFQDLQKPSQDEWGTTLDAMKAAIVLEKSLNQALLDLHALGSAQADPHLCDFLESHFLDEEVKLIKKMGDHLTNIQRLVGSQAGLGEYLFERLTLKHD
Glucocorticoid receptor (Homo sapiens), sequence (P04150 whole entry, looked up, the tested form may be a part): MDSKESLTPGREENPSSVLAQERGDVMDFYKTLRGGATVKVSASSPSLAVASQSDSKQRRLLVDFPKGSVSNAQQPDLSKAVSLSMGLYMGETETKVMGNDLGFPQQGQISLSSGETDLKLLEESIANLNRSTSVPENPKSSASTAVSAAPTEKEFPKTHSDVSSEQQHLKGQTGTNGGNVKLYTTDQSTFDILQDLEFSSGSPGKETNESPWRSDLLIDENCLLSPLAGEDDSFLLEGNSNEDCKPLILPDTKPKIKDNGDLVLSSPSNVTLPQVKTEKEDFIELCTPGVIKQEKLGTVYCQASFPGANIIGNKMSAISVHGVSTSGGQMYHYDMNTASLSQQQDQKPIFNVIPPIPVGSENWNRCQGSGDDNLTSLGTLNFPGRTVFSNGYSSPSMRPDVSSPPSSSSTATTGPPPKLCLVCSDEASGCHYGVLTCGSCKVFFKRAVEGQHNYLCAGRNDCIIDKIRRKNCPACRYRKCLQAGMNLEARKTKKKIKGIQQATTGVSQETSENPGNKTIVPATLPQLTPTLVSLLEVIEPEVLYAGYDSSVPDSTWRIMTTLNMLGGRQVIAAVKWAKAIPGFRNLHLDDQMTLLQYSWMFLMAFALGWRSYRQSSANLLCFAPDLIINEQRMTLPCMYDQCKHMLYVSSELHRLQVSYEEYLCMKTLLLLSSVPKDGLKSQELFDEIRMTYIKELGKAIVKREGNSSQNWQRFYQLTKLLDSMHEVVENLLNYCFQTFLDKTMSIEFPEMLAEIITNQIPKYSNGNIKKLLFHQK
Pyruvate kinase PKM (Homo sapiens), sequence (P14618 whole entry, looked up): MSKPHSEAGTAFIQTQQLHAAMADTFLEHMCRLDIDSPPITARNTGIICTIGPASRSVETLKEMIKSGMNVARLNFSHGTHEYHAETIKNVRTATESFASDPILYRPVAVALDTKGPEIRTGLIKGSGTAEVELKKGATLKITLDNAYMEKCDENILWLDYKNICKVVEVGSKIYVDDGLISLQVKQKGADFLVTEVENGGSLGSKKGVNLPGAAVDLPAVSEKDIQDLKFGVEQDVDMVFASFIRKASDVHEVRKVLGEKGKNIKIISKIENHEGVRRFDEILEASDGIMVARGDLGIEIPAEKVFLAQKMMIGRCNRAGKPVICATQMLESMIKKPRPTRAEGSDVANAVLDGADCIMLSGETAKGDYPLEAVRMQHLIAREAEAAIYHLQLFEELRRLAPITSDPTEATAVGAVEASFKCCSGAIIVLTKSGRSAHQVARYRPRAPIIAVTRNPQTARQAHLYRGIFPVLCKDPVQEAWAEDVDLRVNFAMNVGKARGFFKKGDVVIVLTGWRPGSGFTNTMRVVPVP
Cytochrome P450 1A2 (Homo sapiens), sequence (P05177 whole entry, looked up): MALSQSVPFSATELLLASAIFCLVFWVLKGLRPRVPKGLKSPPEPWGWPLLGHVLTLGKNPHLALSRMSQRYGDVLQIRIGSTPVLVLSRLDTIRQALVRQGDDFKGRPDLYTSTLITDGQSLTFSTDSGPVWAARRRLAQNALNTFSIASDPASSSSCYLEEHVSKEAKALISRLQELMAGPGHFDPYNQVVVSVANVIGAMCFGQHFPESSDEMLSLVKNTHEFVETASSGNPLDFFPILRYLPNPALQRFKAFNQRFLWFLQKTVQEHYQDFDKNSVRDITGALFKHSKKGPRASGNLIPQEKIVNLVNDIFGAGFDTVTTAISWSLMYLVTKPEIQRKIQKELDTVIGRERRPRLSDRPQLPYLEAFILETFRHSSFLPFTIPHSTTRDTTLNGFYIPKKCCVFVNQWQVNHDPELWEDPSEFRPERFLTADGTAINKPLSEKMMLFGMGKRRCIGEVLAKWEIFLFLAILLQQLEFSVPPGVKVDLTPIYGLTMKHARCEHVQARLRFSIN
Guanine nucleotide-binding protein G(i) subunit alpha-1 (Homo sapiens), sequence (P63096 whole entry, looked up): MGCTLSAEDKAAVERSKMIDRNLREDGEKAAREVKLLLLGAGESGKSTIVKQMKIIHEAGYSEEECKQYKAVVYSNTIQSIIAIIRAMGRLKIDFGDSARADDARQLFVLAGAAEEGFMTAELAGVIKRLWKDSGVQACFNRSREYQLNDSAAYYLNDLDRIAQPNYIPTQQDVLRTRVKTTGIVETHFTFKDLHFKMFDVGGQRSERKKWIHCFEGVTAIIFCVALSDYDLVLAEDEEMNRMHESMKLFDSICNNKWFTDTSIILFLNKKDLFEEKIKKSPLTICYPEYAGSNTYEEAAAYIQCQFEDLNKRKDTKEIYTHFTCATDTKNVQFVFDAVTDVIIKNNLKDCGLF
3',5'-cyclic-AMP phosphodiesterase 4B (Homo sapiens), sequence (Q07343 whole entry, looked up): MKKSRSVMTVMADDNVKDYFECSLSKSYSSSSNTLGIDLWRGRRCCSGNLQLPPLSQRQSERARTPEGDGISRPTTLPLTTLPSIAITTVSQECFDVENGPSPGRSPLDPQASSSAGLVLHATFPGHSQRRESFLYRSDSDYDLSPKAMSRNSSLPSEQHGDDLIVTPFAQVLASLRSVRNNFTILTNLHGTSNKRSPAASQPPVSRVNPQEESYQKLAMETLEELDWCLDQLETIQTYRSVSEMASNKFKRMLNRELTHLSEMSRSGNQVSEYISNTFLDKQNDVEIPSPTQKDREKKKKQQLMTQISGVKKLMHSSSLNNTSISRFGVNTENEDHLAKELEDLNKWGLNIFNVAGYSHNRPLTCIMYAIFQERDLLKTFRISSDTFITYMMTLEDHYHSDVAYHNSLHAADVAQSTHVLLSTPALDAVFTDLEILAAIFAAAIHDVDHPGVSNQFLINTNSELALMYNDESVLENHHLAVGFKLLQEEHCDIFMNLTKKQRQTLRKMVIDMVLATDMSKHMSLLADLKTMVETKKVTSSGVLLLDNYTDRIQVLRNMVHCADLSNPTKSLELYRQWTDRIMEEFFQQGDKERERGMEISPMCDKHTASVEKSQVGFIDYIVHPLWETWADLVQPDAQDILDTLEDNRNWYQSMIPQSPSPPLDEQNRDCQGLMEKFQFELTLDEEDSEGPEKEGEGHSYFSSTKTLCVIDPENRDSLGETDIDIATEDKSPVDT

OC[C@H]1O[C@@H](n2cnc3c(N[C@H]4CC5CCC4C5)ncnc32)[C@H](O)[C@@H]1O (stereo partly drawn)
Potency [1]: inactive
outcome [2]: inactive
Potency [3]: inactive

CSc1nc(N)c2ncn([C@@H]3O[C@H](COP(=O)(O)OP(=O)(O)O)[C@H](O)[C@H]3O)c2n1
Potency [1]: inactive
Potency [4]: inactive
outcome [5]: inactive
outcome [2]: inactive
Potency [3]: inactive

Nc1ncnc2c1nc(Sc1ccc(Cl)cc1)n2[C@H]1O[C@@H]2COP(=O)(O)O[C@H]2[C@@H]1O
Potency [4]: 10 µM (active)
Potency [3]: inactive

CN1C[C@H](C(=O)N[C@]2(C)O[C@@]3(O)C4CCCN4C(=O)[C@H](Cc4ccccc4)N3C2=O)C[C@@H]2c3cccc4[nH]cc(c34)C[C@H]21 (stereo partly drawn)
Potency ([6]; parasite line A): 8.91 µM (active)
Potency ([6]; parasite line B): 4.47 µM (active)

CCCC(=O)NCCc1c2n(c3ccc(OC)cc13)Cc1ccccc1-2
activity change, negative = inhibition [7]: -34.8% [at 38 µM] (inactive)
Potency [8]: 2.51 µM (active)
activity change, negative = inhibition [9]: -10.2% [at 38 µM] (inactive)
Potency [10]: > 46 µM (inactive)
Potency [11]: > 46 µM (inactive)
Potency [12]: inactive
outcome [13]: inactive
outcome [14]: inactive
outcome [15]: inactive
Potency [1]: 11.2 µM (active)
Potency [4]: 7.08 µM (active)
outcome [5]: inactive
Potency [16]: inactive

O=C(Nc1cccnc1)c1cccs1
Potency [17]: inactive

CC(=O)NC(c1cccs1)c1cc(Br)c2cccnc2c1O (stereo not drawn)
Potency [17]: inactive

Cc1ccc2nc3sc(C(=O)NCc4ccco4)cc3cc2c1
Potency [17]: inactive

O=S(=O)(Nc1nccs1)c1ccc(Nc2nc(-c3ccccc3)cs2)cc1
Potency [18]: inactive
Potency [17]: 50.1 µM (active)

CC1(C)OB(c2ccc(O)c3ncc(N4CCNCC4)cc23)OC1(C)C
Potency [17]: 50.1 µM (active)

O=c1c2ccccc2nc2sc(Nc3ccc(Br)cc3)nn12
Potency [17]: inactive

Cc1c(C(=O)OCC2CCCO2)[nH]c2c1C(=O)CCC2 (stereo not drawn)
Potency [17]: inactive

c1ccc(-n2ccc(-c3nnc4n3CCCCC4)c2)cc1
Potency [17]: 79.4 µM (active)

Cc1cc(C)nc(NC(=S)N2CCN(c3cccc4ccccc34)CC2)c1
Potency [17]: inactive

O=[S+]([O-])(NCc1nccs1)c1ccc(Nc2nc(-c3ccccc3)cs2)cc1
Potency [18]: inactive

N#Cc1nc(Nc2cccc(Cl)c2)c2ncn(C3CCCC3)c2n1
Potency [17]: inactive

CN(C(=O)c1cccs1)c1cccnc1
Potency [17]: 50.1 µM (active)

N#Cc1nc(Nc2ccc(Br)cc2)nc(NC2CCCC2)n1
Potency [17]: inactive

O=C(O)c1ccc(O)c2ncc(-c3n[nH]nc3-c3ccccc3)cc12
Potency [17]: inactive

NC(=O)C1CCN(c2ncc(Br)s2)CC1
Potency [17]: 39.8 µM (active)

Cc1ccc(S(=O)(=O)Nc2ccc(Br)cc2C(=O)Nc2nc(-c3ccccc3)cs2)cc1
Potency [18]: 0.968 µM (active)

Cc1ccc(S(=O)(=O)Nc2cc3c(cc2C(=O)Nc2nc(-c4ccccc4)cs2)OCO3)cc1
Potency [18]: 1.37 µM (active)

O=C(O)c1ccccc1SC1=NS(=O)(=O)c2ccccc21
Potency [17]: inactive

N#Cc1ccc(NS(=O)(=O)c2ccc(NC(=O)Cc3ccc(Cl)c(Cl)c3)cc2)cc1
Potency [18]: 7.69 µM (active)

CC(C)(C)c1ccc(-n2cnc3cc(C(=O)N4CCCCC4)ccc32)cc1
Potency [17]: inactive

O=C(Nc1nc(-c2ccccc2)cs1)c1ccncc1NS(=O)(=O)c1cccc2cccnc12
Potency [18]: 7.69 µM (active)

Cc1ccc(CNc2ncnc3ccc(-c4ccc([C@@H](C)O)o4)cc23)o1
Potency [17]: inactive

CN1CCN(Nc2nn3c(=O)c4ccccc4nc3s2)CC1
Potency [17]: inactive

NC[C@@H](O)c1ccc(O)c(O)c1
activity change, negative = inhibition ([19]; at 57.5 µM (top of the series)): 7.77% (inactive)
max response ([19]; measured here: cell count channel max response): 7.41%
max response ([19]; measured here: lipid channel max response): 16.7%
Potency [17]: inactive

N#Cc1ccc(N[S+](=O)([O-])c2ccc(Nc3nc(-c4ccccc4)cs3)cc2)cc1
Potency [18]: inactive

NS(=O)(=O)c1ccc(Nc2nc(-c3ccccc3)cs2)cc1
Potency [18]: 21.7 µM (active)

N#Cc1ccc(NS(=O)(=O)c2ccc(NC(=O)Cc3ccc(F)c(Cl)c3)cc2)cc1
Potency [18]: 24.3 µM (active)

Cc1cc2c(s1)c1cnn(Cc3ccccc3)c(=O)c1n2C
Potency [17]: inactive

CC(=O)N1CCN(c2ccc(NCc3ccco3)cc2)CC1
Potency [17]: inactive
